High-throughput results: PubChem, several laboratories
TIM10 inh = growth inhibitors of TIM10 yeast strain; S. cerevisiae TIM10 strain growth, BacTiter-Glo luminescence, 24 h; inhibition, % at 10 µM; 1.4% of 330,000 active; AID 463195;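 active = inhibition of 40% or more at the single tested concentration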;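 note: wild-type TIM10 isogenic control strain grown at permissive 25 °C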
tim23-1 inh = inhibits growth of tim23-1 mutant yeast; S. cerevisiae tim23-1 growth, BacTiter-Glo luminescence, 24 h; inhibition, % at 20 µM; 1.3% of 330,000 active; AID 463212;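 active = growth inhibition of the mutant yeast at or above 50%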;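 note: temperature-sensitive mutant grown at 25 °C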
PfHsp90 set2 = inhibits growth of yeast expressing Plasmodium falciparum Hsp90; S. cerevisiae expressing PfHsp90, BacTiter-Glo ATP, 48 h; yeast lacking PDR1 and PDR3 efflux regulators; AID 504621; inhibition, % at 9.4 µM; 0.32% of 310,000 active;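 active = every replicate shows inhibition above about 80%, whatever the replicate mean, limit read from the data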
tim10-1 inh = growth inhibitors of tim10-1 mutant yeast | AID 463190 | S. cerevisiae tim10-1 ts strain growth, BacTiter-Glo, 24 h | 2.2% of 330,000 active | inhibition, % at 20 µM;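 active = inhibition of at least 40%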;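 note: mutant grown at 25 °C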
Calb FLC = C. albicans growth modulation with fluconazole; growth inhibition, % (test concentration not listed); C. albicans CaCi-2 (fluconazole-resistant clinical isolate) + fluconazole, Alamar Blue growth, 48 h; AID 1979; 0.57% of 300,000 active;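 active = growth inhibition above about 58% in most replicates, limit read from the data, passing the limit was not always enough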;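 note: all wells also contain fluconazole at 8 µg/ml as a sub-toxic cotreatment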
SKKanGAS inh = blocks kanamycin growth of S. pyogenes SKKanGAS strain; BacTiter-Glo, 6 h; inhibition, % at 7.5 µM; 1.3% of 300,000 active; AID 1662;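 active = mean replicate score, as percent of positive control median, at least 50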;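 note: strain carries kanamycin resistance gene driven by streptokinase promoter and grows in 40 µg/ml kanamycin; loss of luminescence reflects streptokinase promoter inhibition or plain growth inhibition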
Of the large screens only hits and unclear results are named; the others gave an inactive call. The list is not random: actives were taken first. Their share in the collection is about 4.7%.

CCc1nccn1-c1cc(C(C)(C)C)nc2c(-c3ccc(Cl)cc3)cnn12	none
Cc1ccc(CS(=O)Cc2ccc(C(=O)N3CCN(C4CCCCC4)CC3)o2)cc1 (stereo unspecified)	none
Oc1cc2c(cc1CN1CCc3ccccc3C1)OCO2	none
Cc1ccc(C2=NNC(=O)C(c3ccc(Cl)cc3)C2)cc1 (stereo unspecified)	none (no result: PfHsp90 set2)
Cn1c(=O)[nH]c(=O)c2c1nc(N1CCC(Cc3ccccc3)CC1)n2Cc1ccccc1	SKKanGAS inh 53.1
O=S(=O)(c1ccc(Br)c2nsnc12)N1CCOCC1	none
CC1CCCC(NC(=O)Cn2cc(Br)ccc2=O)C1C (stereo unspecified)	none (no result: Calb FLC, SKKanGAS inh)
O=C(N/N=C/c1cccc(Cl)c1Cl)Nc1ccccc1	none
CC(C)[C@@H](C(=O)NC1CCCC1)N1C(=O)N2CCc3c([nH]c4ccccc34)[C@@]2(C)C1=O	SKKanGAS inh 68
C[N+](C)(CCOc1ccccc1)Cc1ccccc1 (tested in a mixture with another compound)	none
O=C(NCCCOc1ccc([N+](=O)[O-])cc1Cl)OCc1ccccc1	none (no result: TIM10 inh, tim23-1 inh, tim10-1 inh, Calb FLC, SKKanGAS inh)
O=c1cc(O)c2sc3nc(-c4cccnc4)cc(C(F)(F)F)c3c2[nH]1	none
O=C1NCCc2c1[nH]c1ccccc21	none
CN(CC1COc2ccccc2O1)C(=O)c1ccc(Cl)c(S(=O)(=O)N2CCCCCC2)c1 (stereo unspecified)	none (no result: Calb FLC, SKKanGAS inh)
COc1ccc(C2=NN(C(=O)CCC(=O)O)C(c3ccc(OC)c(OC)c3)C2)cc1 (stereo unspecified)	none
CCN(CC)S(=O)(=O)c1ccc(C(=O)Nc2nnc(-c3ccco3)o2)cc1	none
CN(Cc1ccc(OC(F)F)cc1)Cc1nc2c(Br)cc(Br)cc2c(=O)[nH]1	SKKanGAS inh 62
CCCn1c(NC(=O)c2cccc(C)c2C)nc2ccccc21	Calb FLC inconclusive, SKKanGAS inh 51.8
C=CCn1c(O)c(N=NC(=S)Nc2ccccc2C)c2cc(S(=O)(=O)N3CCOCC3)ccc21	Calb FLC 106
O=C(O)C(c1ccccc1)C(O)c1ccc2c(c1)OCO2 (stereo unspecified)	none (no result: TIM10 inh, tim23-1 inh, tim10-1 inh, Calb FLC, SKKanGAS inh)
CCSc1ccc2cc(OC)ccc2[n+]1CC	Calb FLC 75.4
CCc1nc(N)nc(N)c1-c1ccc(N(C)Cc2ccccc2)c([N+](=O)[O-])c1	none (no result: TIM10 inh, tim23-1 inh, tim10-1 inh, Calb FLC, SKKanGAS inh)
O=C1NC(=O)/C(=C\c2ccc(OCc3ccccc3)cc2)S1	SKKanGAS inh 54.7
Cc1cc(NC(=O)Nc2ccccc2Cl)no1	none
Cc1cc(C)c2nc(-c3ccncc3)cc(C(=O)N3CCN(Cc4ccccc4Cl)CC3)c2c1	SKKanGAS inh 74
COc1ccccc1C(=O)NCCC(=O)NCC1COc2ccccc2O1 (stereo unspecified)	none (no result: Calb FLC, SKKanGAS inh)
CCN(CC(=O)NC(C)(C)C)Cc1nc2c(Br)cc(Br)cc2c(=O)[nH]1	SKKanGAS inh 51
O=C(NCc1ccccn1)Nc1cc(Cl)cc(Cl)c1	SKKanGAS inh 77
O=C(CSc1nncn1-c1cccnc1)Nc1cccc(C(F)(F)F)c1	none
CCOc1ccc2nc(N3C(=O)/C(=C/c4ccc(Cl)cc4)NC3=S)sc2c1	SKKanGAS inh 96 (no result: TIM10 inh, tim23-1 inh, tim10-1 inh)
COc1ccc(C(=O)NC(=O)COC(=O)C2CC2C)cc1 (stereo unspecified)	none (no result: Calb FLC, SKKanGAS inh)
CCOC(=O)[C@H]1[C@H]2COc3ccc(Br)cc3[C@@H]2N2C(=O)CN(Cc3ccc(F)cc3)C(=O)[C@@]12C	none (no result: Calb FLC, SKKanGAS inh)
C[C@@]12CCC=C[C@H]1[C@H](c1ccc3ccccc3c1Br)N(Cc1ccccc1)C2=O	SKKanGAS inh 74.6
O=C(NNC(=O)c1ccc(F)cc1F)c1ccc(-n2cnnn2)cc1	none
CCC(=O)N(CCC(Cc1ccccc1)c1ccc2c(c1)OCO2)Cc1ccccc1F (stereo unspecified)	SKKanGAS inh 52
Cc1ccc(NC(=O)CN(C)Cc2nc3c(Br)cc(Br)cc3c(=O)[nH]2)cc1	SKKanGAS inh 60
CCOC(=O)c1c(-c2ccc(C)o2)csc1NC(=S)NC(=O)c1ccccc1Br	none
OCC1(CC2CCCCO2)CCN(Cc2cccc(O)c2)CC1 (stereo unspecified)	none
Cc1nn(-c2cccc(C(F)(F)F)c2)c(Cl)c1/C=N/Nc1cccc(C(=O)O)c1	none (no result: TIM10 inh, tim23-1 inh, tim10-1 inh)
O=C(O)C1=CC[C@@H](c2ccc(Cl)cc2)N(S(=O)(=O)c2ccc(Cl)cc2)[C@H]1c1ccccc1	none (no result: Calb FLC, SKKanGAS inh)
C=C1C(=O)C23CCC4C(C)(C(=O)OC)CCCC4(C)C2CCC1(O)C3 (stereo unspecified)	PfHsp90 set2 104 (no result: TIM10 inh, tim23-1 inh, tim10-1 inh, Calb FLC, SKKanGAS inh)
O=S(=O)(Nc1ccc(-c2csc(-c3ccccc3)n2)cc1)c1ccc(F)cc1	SKKanGAS inh 97.9 (no result: PfHsp90 set2)
COc1ccc(CNC(=O)Cc2ccc(OC)c(S(=O)(=O)N3CCOCC3)c2)cc1	none
CCN=c1scc(-c2ccc3c(c2)NC(=O)CO3)n1N=C1CCCC1	Calb FLC 93
NS(=O)(=O)c1ccc(CCNc2ccnc3cc(Cl)ccc23)cc1	none
Cc1[nH]n(-c2ccccc2)c(=O)c1/C=N/Nc1nncc(-c2ccccc2)n1	Calb FLC 105
Cn1c(=O)c2ccccc2n(CC(=O)N2CCCc3ccccc32)c1=O	none
CCOc1ccc(NC(=O)C(C)Oc2ccc(C#N)cc2)cc1S(=O)(=O)N1CCCC1 (stereo unspecified)	none (no result: Calb FLC, SKKanGAS inh)
C/C(=N\NC(=O)c1ccccc1N)c1ccc(NC(=O)Cc2ccccc2)cc1	SKKanGAS inh 67
CC(C)(C)C(=O)C(CO)(Oc1ccc(Cl)cc1)n1cncn1 (stereo unspecified)	PfHsp90 set2 88.9
NC(=O)c1ccccc1NC(=O)Nc1ccc(F)c(Cl)c1	none
CC(/C=C1\SC(=S)N(CCCC(=O)Nc2ccc(C(=O)O)c(O)c2)C1=O)=C\c1ccccc1	SKKanGAS inh 99.9 (no result: TIM10 inh, tim23-1 inh, PfHsp90 set2, tim10-1 inh)
COCCOC(=O)C(C#N)c1nc2ccccc2nc1N1CCN(Cc2ccccc2)CC1 (stereo unspecified)	none
COc1ccc(C(=O)NC(=S)NCCc2ccccc2)cc1	none
Cc1ccc(Oc2ccc3c(c2)C(=O)N(c2ccc(S(=O)(=O)Nc4nccs4)cc2)C3=O)cc1	SKKanGAS inh 92.9
CC1CCN(C(=O)N2c3ccccc3Sc3ccccc32)CC1	SKKanGAS inh 54.3
COCCCNC(=O)C(C)N1c2cccc3cccc(c23)S1(=O)=O (stereo unspecified)	none
COc1cc(C(=O)N/N=C/c2ccc3c(c2)c2ccccc2n3C)ccc1O	SKKanGAS inh 50.8
O=C(CCS(=O)(=O)c1cccc2nsnc12)N1CCN(C(=O)c2ccco2)CC1	Calb FLC 57 (no result: PfHsp90 set2)
NC1CCN(c2nc3c(cc2F)c(=O)c(C(=O)O)cn3-c2ccc(F)cc2F)C1 (stereo unspecified)	SKKanGAS inh 103.3 (no result: Calb FLC)
CC(C)Nc1cc(C(C)(C)C)nc2c(-c3ccccc3)cnn12	SKKanGAS inh 89
O=[N+]([O-])c1cccc(-c2nc(-c3cccs3)c(-c3cccs3)[nH]2)c1	none
COc1cc(/C=C/C(=O)OC2CC3CCC2(C)C3(C)C)ccc1O (stereo unspecified)	SKKanGAS inh 60.7
CCCCCn1c(N2CCC(Cc3ccccc3)CC2)nc2c1c(=O)[nH]c(=O)n2C	SKKanGAS inh 92.9
COc1ccccc1N1CCN(C(=O)c2cc(=O)c3ccc(C)cc3o2)CC1	none
O=C1NN(c2ccc(F)cc2)C(=O)/C1=C/c1cccs1	Calb FLC 101
Cc1cc(=O)[nH]c(N/N=C/c2c(C)nn(-c3ccccc3)c2C)n1	none
COc1ccc(CNc2nc3c(c(=O)n(Cc4ccc(Br)cc4)c(=O)n3C)n2C)cc1	SKKanGAS inh 54
CCCCN(C)S(=O)(=O)c1ccc(C(=O)Nc2nnc(-c3ccco3)o2)cc1	Calb FLC 97.5
